Laboratory results from PubChem BioAssay AID1159580 (chemical genetic matrix, 2015).
Values joined by “and” are separate entries in the source; they are usually repeats but may differ in a detail not shown here. Equal values may be shown once. The whole screen tested about 5,500 compounds, of which about 2,000 (36%) were called active. Another 18% or so got no clear call; they are omitted. Cut-off read from the data, not from the text of the source: active = normalized growth mostly below about 0.91 (no sharp cut-off); inconclusive = no clear call, values can overlap the other calls; inactive = mostly above about 0.92. This is one part of the list.

Assay: chemical genetic growth profiling, strain panel (AID 1159580);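 note: tested at 20 µM; growth read once vehicle control cultures reached saturation at 30 °C; 1 = growth at the plate median or of vehicle wells; lower values mean less growth of the strain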
Conditions: S. cerevisiae deletion strains, growth OD

Measured: normalized growth

Cc1ncc([N+](=O)[O-])n1CCO
inactive: locus YAL013W, strain DEP1, active compounds read low 0.989 | locus YAL021C, strain ccr4, active compounds read low 0.983 | locus YAL026C, strain drs2, active compounds read low 1 | locus YAL030W, strain snc1, active compounds read low 0.971 | locus YBL061C, strain skt5, active compounds read low 0.98 | locus YBR009C, strain hhf1, active compounds read low 1.01 | locus YBR021W, strain FUR4, active compounds read low 0.998 | locus YBR023C, strain chs3, active compounds read low 0.976 | locus YBR171W, strain sec66, active compounds read low 0.982 | locus YBR229C, strain ROT2, active compounds read low 0.944 | locus YBR231C, strain swc5, active compounds read low 0.999 | locus YBR279W, strain paf1, active compounds read low 0.975 | locus YCL011C, strain gbp2, active compounds read low 0.945 | locus YCL016C, strain dcc1, active compounds read low 0.968 | locus YCL029C, strain bik1, active compounds read low 0.986 | locus YCL061C, strain MRC1, active compounds read low 0.992 | locus YCL069W, strain vba3, active compounds read low 0.985 | locus YCR088W, strain abp1, active compounds read low 0.974 | locus YDL005C, strain med2, active compounds read low 0.968 | locus YDL035C, strain GPR1, active compounds read low 0.967 | locus YDL040C, strain nat1, active compounds read low 0.98 | locus YDL074C, strain BRE1, active compounds read low 1.02 | locus YDL101C, strain DUN1, active compounds read low 0.977 | locus YDL134C, strain PPH21, active compounds read low 0.978 | locus YDL185W, strain tfp1, active compounds read low 0.983 | locus YDL192W, strain arf1, active compounds read low 0.978 | locus YDR001C, strain nth1, active compounds read low 0.965 | locus YDR069C, strain doa4, active compounds read low 0.981 | locus YDR101C, strain arx1, active compounds read low 1.01 | locus YDR137W, strain rgp1, active compounds read low 0.967 | locus YDR150W, strain NUM1, active compounds read low 0.956 | locus YDR159W, strain sac3, active compounds read low 1.02 | locus YDR162C, strain NBP2, active compounds read low 0.968 | locus YDR195W, strain ref2 0.982 | locus YDR297W, strain sur2, active compounds read low 0.974 | locus YDR318W, strain mcm21, active compounds read low 0.999 | locus YDR334W, strain swr1, active compounds read low 0.941 | locus YDR335W, strain msn5, active compounds read low 0.971 | locus YDR388W, active compounds read low 0.997 | locus YDR392W, strain spt3, active compounds read low 0.956 | locus YDR502C, strain sam2, active compounds read low 0.98 | locus YEL003W, strain gim4, active compounds read low 0.989 | locus YEL037C, strain rad23, active compounds read low 0.976 | locus YEL061C, strain CIN8 (second series), active compounds read low 0.975 | locus YEL061C, strain CIN8, active compounds read low 0.979 | locus YER015W, strain faa2, active compounds read low 0.982 | locus YER016W, strain bim1, active compounds read low 0.984 | locus YER110C, active compounds read low 0.965 | locus YER111C, strain swi4, active compounds read low 0.981 | locus YER155C, strain BEM2 (second series), active compounds read low 1.03 | locus YER155C, strain BEM2, active compounds read low 1.01 | locus YER167W, strain BCK2, active compounds read low 0.988 | locus YFR010W, strain ubp6, active compounds read low 0.981 | locus YGL078C, strain dbp3, active compounds read low 0.973 | locus YGL086W, strain mad1, active compounds read low 0.982 | locus YGL167C, strain pmr1, active compounds read low 0.984 | locus YGL173C, strain kem1, active compounds read low 0.981 | locus YGL227W, strain vid30, active compounds read low 0.981 | locus YGL240W, strain doc1, active compounds read low 0.993 | locus YGL248W, strain PDE1, active compounds read low 0.976 | locus YGL253W, strain hxk2, active compounds read low 0.977 | locus YGR078C, strain PAC10, active compounds read low 0.98 | locus YGR135W, strain pre9, active compounds read low 0.991 | locus YGR229C, strain SMI1, active compounds read low 0.998 | locus YGR252W, strain gcn5, active compounds read low 0.904 | locus YHR013C, strain ard1, active compounds read low 0.948 | locus YHR027C, strain rpn1, active compounds read low 0.962 | locus YHR030C, strain SLT2, active compounds read low 0.985 and 1.07 | locus YHR079C, strain IRE1 (second series), active compounds read low 1.01 | locus YHR079C, strain IRE1, active compounds read low 1.05 | locus YHR094C, strain hxt1, active compounds read low 0.99 | locus YHR129C, strain ARP1, active compounds read low 0.994 | locus YHR142W, strain chs7, active compounds read low 0.933 | locus YHR200W, strain rpn10, active compounds read low 0.997 | locus YIL066C, strain RNR3, active compounds read low 0.97 | locus YIL073C, strain SPO22, active compounds read low 1.01 | locus YIL125W, strain kgd1, active compounds read low 0.989 | locus YIR030C, strain dcg1, active compounds read low 0.983 | locus YJL092W, strain hpr5, active compounds read low 0.985 | locus YJL095W, strain BCK1 (second series), active compounds read low 0.98 | locus YJL095W, strain BCK1, active compounds read low 1.02 and 1.04 | locus YJL115W, strain asf1, active compounds read low 0.958 | locus YJL129C, strain trk1, active compounds read low 0.968 | locus YJL134W, strain LCB3, active compounds read low 0.978 | locus YJL154C, strain vps35, active compounds read low 0.963 | locus YJL164C, strain tpk1, active compounds read low 0.996 | locus YJL166W, strain qcr8, active compounds read low 0.96 | locus YJL168C, strain set2, active compounds read low 0.993 | locus YJL187C, strain SWE1 (second series), active compounds read low 0.985 | locus YJL187C, strain SWE1, active compounds read low 0.981 | locus YJR043C, strain POL32, active compounds read low 1.02 | locus YJR066W, strain TOR1, active compounds read low 1.01
